# A selection: hits, their analogues and other compounds. The true share with any hit is near 1.1%.
# MOR-DOR ag-1: OPRM1-OPRD1 heterodimerization agonism; activation, % at 9.3 µM; P35372+P41143; 340,000 compounds, 0.3% hits; cells, luminescence;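 note: 0% = vehicle-treated cells and 100% = reference agonist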
# HTR5A inv ctr: counter-screen for OPRM1-OPRD1 inverse agonists: human HTR5A inverse agonism; inhibition, % at 9.3 µM; HTR5A cell line, luminescence; 340,000 compounds, 0.083% hits; P47898; in the data active = inhibition mostly above about 23%, no sharp cut-off; inactive = mostly below about 18%;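 note: 0% = cells with DMSO and 100% = no-cell wells with DMSO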
# HTR5A ag: activates human HTR5A in OPRM1-OPRD1 agonist counter-screen; P47898; HTR5A agonist assay, luminescence, cell-based; activation, % at 9.3 µM; 340,000 compounds, 0.61% hits; AID 504692; in the data active = activation mostly above about 9.5%, no sharp cut-off; inactive = mostly below about 7.6%;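 note: 0% = cells with vehicle only and 100% = reference agonist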
# OPRM1-OPRD1 inv: mu-delta opioid heterodimer inverse agonism; 340,000 compounds, 0.21% hits; inhibition, % at 9.3 µM; AID 504357; cell-based MOR-DOR heterodimer luminescence; P35372+P41143; in the data active = inhibition above about 22%, passing the limit was not always enough;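 note: 0% = cells with DMSO and 100% = wells without cells with DMSO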
# MOR-DOR ag-2: counter-screen for HTR5A agonists: OPRM1-OPRD1 heterodimerization agonism. shares compounds with HTR5A ag. U2OS counter-screen cells, complementation luminescence, 3 h. activation, % at 9.3 µM. 800 compounds, 13% hits
# HTR5A ag confirm: HTR5A (human) agonism, confirmation; AID 504915; HTR5A agonist cell assay, luminescence; activation, % at 9.3 µM; 800 compounds, 17% hits; shares compounds with HTR5A ag; in the data active = activation above about 17%;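 note: 0% = cells with vehicle only and 100% = full reference agonist response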
# * hit, by the source's call; x = no result shown; ! = repeats disagree. Cut-off read from the data, not from the text of the source, unless noted: active = activation above about 18%; inactive = the rest.
SMILES,MOR-DOR ag-1,HTR5A inv ctr,HTR5A ag,OPRM1-OPRD1 inv,MOR-DOR ag-2,HTR5A ag confirm
COc1ccc(-c2csc(NC(=O)c3ccccc3NS(=O)(=O)c3ccc(F)c(F)c3)n2)cc1,-1.0,-0.9,15.4*,5.2,24.4*,8.0
CS(=O)(=O)c1ccc(NC(=O)C2CCCN(C(=O)c3ccc(Cl)cc3)C2)cc1 (centres undefined),-1.5,-46.7,18.9*,6.5,5.9,4.2
CC(C)Oc1ccc(C(=O)Nc2ccc(N3CCCC3)cc2)cc1,2.1,2.8,16.9*,-11.8,1.2,2.7
C=CCn1c(SC(C)C(=O)c2c(N)n(C)c(=O)n(C)c2=O)nnc1-c1ccoc1C (centres undefined),-2.3,2.7,-1.1,9.4,x,x
O=C(COc1cccc2ccccc12)Nc1ccc(Cl)cc1C(=O)O,-1.6,-133.6,44.9*,8.9,2.0,46.0*
CCOC(=O)c1c(C)[nH]c(C(=O)CSc2ccc(Cl)cc2)c1C,2.4,-29.6,15.0*,-12.8,3.8,9.0
C=CCN(C/C(=N\O)c1sc(C(=O)OCC)nc1C)c1cccc(Br)c1,7.5,-58.6,21.8*,-43.7,7.6,2.1
Cc1cc(N2CCN(c3ccccc3)CC2)nc(NCc2ccccc2)n1,-2.0,-4.0,-2.9,10.6,x,x
COc1cccc(C2C=C(c3ccc(Br)s3)Nc3ncnn32)c1OC (centres undefined),-3.1,15.9,1.7,17.8,x,x
CC(=O)Nc1ccc(S(=O)(=O)O)c(OC(C)=O)c1,-2.1,1.2,-0.3,10.3,x,x
Cc1cc(C)cc(N(CCC#N)C(=O)CSc2ncnc3sccc23)c1,-0.5,-12.2,-5.0,1.8,x,x
CCn1nc(C)c(/C=N/NC(=O)c2ccoc2C)c1C,1.1,-53.3,18.1*,-6.3,5.7,11.8
O=C(O)CNS(=O)(=O)Cc1ccccc1,-2.1,0.6,0.8,11.2,x,x
CCOC(=O)c1ccc(NS(=O)(=O)c2cc(-c3nnnn3CC)ccc2OC)cc1,2.4,-41.0,15.7*,-11.7,19.6*,0.4
Cc1ccc(C(=O)NC(=S)Nc2ccc(-c3ccc(CO)o3)cc2)cc1,-1.1,-38.6,14.8*,6.0,12.2,2.4
CN1CCS/C1=C/C=C1/SC(=S)N(Cc2ccccc2)C1=O,-4.5,1.5,0.2,22.6,x,x
Cc1ccc(-c2noc(CN3CCN(c4ccccc4F)CC3)n2)cc1,1.8,-54.8,19.6*,-9.0,-3.7,-3.6
CCC(CC)C(=O)Nc1nnc(SCC(=O)NC2CC2)s1,-0.6,-0.6,0.2,3.2,x,x
CCn1c(SCC(=O)NC(C)c2ccccc2)nc2ccccc21 (centres undefined),-3.9,-17.6,5.4,20.7,x,x
COc1cc(CN2CCN(Cc3ccc([N+](=O)[O-])cc3)CC2)c([N+](=O)[O-])cc1OC,2.5,-15.7,14.8*,-11.4,1.8,-0.7
O=C(CSc1ccc2ccccc2n1)c1ccc2c(c1)OCO2,0.2,-121.5,39.7*,-1.0,4.5,52.8*
COc1ccccc1N1CCN(C(=O)c2ccc(Cn3c(=O)[nH]c4ccsc4c3=O)cc2)CC1,-0.1,9.2,16.0*,0.8,0.1,12.4
COc1ccc(C2(c3ccc(OC)cc3)NC(=O)N(CC(=O)NCC(C)c3ccccc3)C2=O)cc1 (centres undefined),-0.7,6.2,-2.5,2.9,x,x
CCCCOC(=O)Cn1c(=O)n(CC(=O)OCCCC)c2ccccc21,2.7,-5.2,2.1,-11.3,x,x
COc1ccccc1N1CCN(C(=O)c2noc(C)c2[N+](=O)[O-])CC1,-1.2,8.4,9.2,6.2,x,x
SMILES,MOR-DOR ag-1,HTR5A inv ctr,HTR5A ag,OPRM1-OPRD1 inv,MOR-DOR ag-2,HTR5A ag confirm
COc1ccc(Oc2ccc(C(F)(F)F)cc2NC(=O)c2ccc(OC)cc2)cc1,3.4,-25.4,-2.0,-17.1,x,x
COc1ccc(CN(C)CCCn2cnc(C(=O)Nc3ccc(C)c(C)c3)n2)cc1OC,6.4,0.0,0.0,-29.8,x,x
COc1cc2nc(N3CCN(c4cc(C)ccc4C)CC3)nc(N)c2cc1OC,14.2,-65.0,16.6*,-78.9,13.0,6.3
Cc1ccc(S(=O)(=O)N(C(=N)N)c2nc(N(C)C)nc(N(C)C)n2)cc1,-1.1,-14.2,3.9,5.8,x,x
Cc1ccccc1NC(=O)CSc1nnc2ccc(-c3cccnc3)nn12,-1.8,-6.6,2.9,9.9,x,x
O=C(CNC(=O)c1ccco1)Nc1ccc(Cl)cc1,-2.8,-79.3,21.4*,13.1,-1.9,2.6
Cc1cc(NC(=O)CSc2nc(-c3ccc(Cl)cc3)cs2)no1,6.2,-53.0,20.3*,-31.0,2.0,5.9
CC1=NNC(=O)/C1=C\c1cn(-c2ccccc2)nc1-c1ccc(Cl)cc1,5.1,-75.4,23.3*,-26.9,-2.0,-4.6
Cc1ccc(S(=O)(=O)N(C)Cc2ccc(C(=O)NN=C(CC(C)C)CC(C)C)cc2)cc1,11.6,-1.7,0.6,-69.6,x,x
CC12CCC(=O)C=C1CCCC2=O (centres undefined),-1.4,-19.8,5.5,7.4,x,x
CN(CCc1ccccc1)C(=O)CCc1nnc(Cc2ccc3c(c2)OCO3)o1,-2.3,-16.9,7.0,11.9,x,x
CCCN(Cc1nnc(-c2ccccc2Cl)o1)C(=O)c1cc(S(=O)(=O)N2CCOCC2)ccc1F,0.2,14.3,1.5,-1.4,x,x
Cc1nc(NC(=O)/C=C/c2ccccc2)sc1C(=O)Nc1ccccc1Cl,-0.7,18.9,-1.9,3.7,x,x
CCOc1ccc(S(=O)(=O)NN)cc1,-2.9,-85.2,14.4*,17.3,-1.9,0.3
COc1ccc(OC)c(C(=O)COC(=O)COc2ccccc2)c1,-2.3,1.3,-0.3,11.8,x,x
CC(=O)N1CCC(C(=O)NC2CCCc3c2cnn3-c2cc(F)cc(F)c2)CC1 (centres undefined),-1.2,3.4,3.1,6.4,x,x
COc1cc(OC)cc(-c2nc3ccccc3c(=O)n2OC(=O)c2ccccc2C)c1,7.5,-35.9,21.8*,-37.7,6.4,12.5
CC(C)(C)NC(=O)NC(=O)COC(=O)CNC(=O)c1cccc(F)c1,-0.2,-0.7,14.7*,1.1,56.1*,25.6*
Cc1ccc(Cn2c(=N)n(CC(=O)c3ccccc3)c3ccccc32)cc1,8.7,-60.8,21.4*,-63.4,10.6,6.2
COC(=O)CCC(=O)OC1(C)C(=O)C2=CN(CCc3c[nH]c4ccccc34)C(c3ccc(OC)cc3)=CC2=C(Br)C1=O (centres undefined),4.8,-97.5,38.4*,-26.5,86.0*,2.3
CCCCCc1ccc(C(=O)CCCC)c(=S)[nH]1,-1.6,-130.0,29.4*,7.3,5.8,12.6
COc1nc(-c2ccccc2)ccc1-c1noc(-c2cccs2)n1,-3.4,-23.5,18.6*,17.6,1.7,-1.9
Oc1ccc(CNc2ccc(F)cc2)c2cccnc12,16.2,-62.9,23.4*,-98.8,6.2,3.7
CC(C)N(C(=O)[C@H]1C[C@H](CC(=O)NCCCN(C)C)C(=O)N2CCc3c([nH]c4cc(CCC(=O)N(C)C)ccc34)[C@]12C)C(C)C,-3.7,-8.0,2.3,18.1,x,x

# Compound activity as filed in PubChem BioAssay.
